# Structures can show the parent of a compound that is named as a salt. ± gives the standard deviation of the averaged measurements.
# System: Toxoplasma gondii RH (in HFF)
# Experiment: parasite growth relative to the screen mean (all compounds = 100%); higher = less inhibition of parasite growth
# Details: 5 µM; 72 h; oxygen 21 %
# In short: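 Growth values are relative to the mean of the whole screen and averaged over duplicate screens, with all compounds together set to 100%. Parasites (RH β-Gal–GFP Toxoplasma, MOI 1:5) were added within 2 h of pinning compounds at 5 µM final onto confluent human foreskin fibroblasts and grown 72 h at 21% O2. Parasite number came from CPRG β-Gal readings against in-plate standard curves.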
row,Compound,parasite growth
1,O=[N+]([O-])c1cccc2c(Br)[nH]nc12 [3-Bromo-7-nitroindazole],123 ± 5.8%
2,COc1ccc(CN(CCN(C)C)c2ccccn2)cc1 [Mepyramine maleate],115 ± 5.5%
3,NC(C(=O)O)c1ccc(C(=O)O)c(C(=O)O)c1 (racemic),101 ± 31%
4,Clc1ccccc1CNCC1CCC(CNCc2ccccc2Cl)CC1 (stereo not given),38.9 ± 23%
5,CC[N+](CC)(CC)CCOc1ccc(/C=C/c2ccccc2)cc1,99.2 ± 19%
6,CC(C)C[C@H](NC(=O)[C@@H](O)[C@H](N)Cc1ccccc1)C(=O)O [Bestatin],136 ± 6.9%
7,CC(/C=C/c1cccc(Oc2ccc(F)cc2)c1)N(O)C(N)=O (stereo not given),184 ± 12%
8,COc1ccc([C@@H]2CNC(=O)C2)cc1OC1CCCC1 [(R)-(-)-Rolipram],106 ± 6%
9,CNCCCC12CCC(c3ccccc31)c1ccccc12 [Maprotiline hydrochloride],54.1 ± 17%
10,NC(C(=O)O)c1ccc(C(=O)O)c(C(=O)O)c1 (stereo not given),141 ± 3%
11,CN(C(=O)CCCOc1ccc2[nH]c(=O)ccc2c1)C1CCCCC1 [Cilostamide],69.6 ± 26%
12,CCOC(=O)c1ccc(OC(=O)CCCCCNC(=N)N)cc1 [Gabexate mesylate],144 ± 6.4%
13,C[C@@H](CN1CC(=O)NC(=O)C1)N1CC(=O)NC(=O)C1 [Dexrazoxane hydrochloride],102 ± 13%
14,O=C(O)CC/C=C\C[C@H]1CO[C@@H](c2ccccc2Cl)O[C@H]1c1ccccc1O,79.02 ± 0.65%
15,CN[C@H]1CC[C@@H](c2ccc(Cl)c(Cl)c2)c2ccccc21 [Sertraline hydrochloride],29.3 ± 4.4%
